# In PubChem BioAssay (Tox21):
# “And” between values parts separate entries of the source, which are not always exact repeats. Equal values may be shown once. Results filed as inconclusive are left out. The source made the active and inactive calls. The call rests on the fitted dose curve; in most records, active means well fitted cell-killing curve with a large enough effect in the repeat runs; inconclusive means weak or mixed curves, or effect the other way; inactive means flat fitted curve, though single readings scatter.
# Test: qHTS assay to identify small molecule that activate the aryl hydrocarbon receptor (AhR) signaling pathway - cell viability counter screen (AID 743086); further: nearly all actives have a fitted effect of over 45% in size;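 on viability change, negative = cytotoxic: HepG2 liver cells carrying the AhR DRE luciferase reporter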
# Details: HepG2-AhR-luc viability, CellTiter-Fluor, 24 h; series mostly up to 70.3 µM; viability change, negative = cytotoxic: at the top concentration
# Excerpt: U.S. Tox21 Program National Center for Advancing Translational Sciences [NCATS] NIH Chemical Genomics Center [NCGC] U.S. Environmental Protection Agency [EPA] National Institutes of Environmental Health Sciences [NIEHS] National Toxicology Program [NTP] U.S. Food and Drug Administration [FDA] Tox21 Assay overview: The Aryl hydrocarbon Receptor (AhR), a member of the family of basic helix-loop-helix transcription factors, is crucial to adaptive responses to environmental changes. AhR mediates cellular responses to environmental pollutants such as aromatic hydrocarbons through induction of phase I and II enzymes but also interacts with other nuclear receptor signaling pathways A cell based HepG2-AhR-luc assay (HG2L7.5c1 cell line, developed by Dr. Michael S. Denison, University of California at Davis) was used to assess the activation of AhR. HepG2 (human hepatocellular carcinoma) cells were stably transfected with an Ah receptor-responsive firefly luciferase reporter gene plasmid containing 20 dioxin responsive elements and luciferase reporter gene. Increased luciferase activity can be used to identify the compounds that induce AhR activation. The cytotoxicity of the compounds screened against the HepG2-AhR-luc cell line was tested in parallel by measuring the cell viability using CellTiter-Fluor assay in the same wells.
# Tox21 Assay Protocol Summary: 4000 cells in 5 uL/well were dispensed into white wall/solid bottom 1536-well plates using a Multidrop Combi (Thermo Fisher Scientific Inc., Waltham, MA) dispenser. After the assay plates were incubated at 37C for 5 h, 23 nL of compound or DMSO vehicle was transferred to the assay plates by a pintool station (Kalypsys, San Diego, CA). The plates were incubated at 37C for 24 hr. For cell viability measurement, 1 ul/well of CellTiter-Fluor reagent (Promega, Madison, WI) was added into the assay plates using a Flying Reagent Dispenser (FRD) (Aurora Discovery, CA),and then the assay plates were incubated at 37C for 30 min. The fluorescence intensity in the plates was measured using a ViewLux plate reader (PerkinElmer, Shelton, CT), followed by the addition of 4 uL of ONE-Glo Luciferase Assay reagent (Promega) using an FRD (Aurora Discovery). After the assay plates were incubated at room temperature for 30 min, luminescence intensity was measured using a ViewLux plate reader (Perkin Elmer).
# On the % scale 0 is the no-effect control and ±100 the full control effect; potency means the concentration at half of the fitted maximal effect.
Structure (SMILES),"viability change, negative = cytotoxic",Potency
CCCCCCOC(=O)C(C)CC (stereo not given),-1.79% (inactive),
[Cl][Pt-2]([Cl])([Cl])[Cl],-4.32% [at 95 µM] (inactive),
CCCCCCCCCCCCCCCC[N+](C)(C)CC,,18.8 µM (active) and 48.7 µM (active)
C=C(C)C(=O)OCCCCCCCCCC,-4.03% [at 95 µM] (inactive),
O=c1[nH]c2ccccc2n1CCCN1CCN(C(c2ccccc2)c2ccccc2)CC1,,26.6 µM (active)
Cc1ccc(C)cc1,-3.48% (inactive),
O=c1[nH]c(=O)n([C@H]2C[C@H](O)[C@@H](CO)O2)cc1F,6.66% (inactive),
CC1(C)CCC[C@]2(C)[C@H]3CCO[C@]3(C)CC[C@@H]12,1.37% (inactive),
CCCCC/C=C\C/C=C\CCCCCCCC(=O)O,,inactive
FC(F)(F)c1cccc(Cl)c1,-7.46% (inactive),
CCCCOC(=O)CO,0.672% (inactive),
Cc1cc(-c2ccc(N=Nc3cc(S(=O)(=O)O)c4ccccc4c3N)c(C)c2)ccc1N=Nc1cc(S(=O)(=O)O)c2ccccc2c1N,-2.54% [at 95 µM] (inactive),
CC(=O)CC(=O)Nc1ccc(S(=O)(=O)O)cc1,0.139% (inactive),
C#C[C@]1(OC(C)=O)CC[C@H]2[C@@H]3CCC4=C/C(=N/O)CC[C@@H]4[C@H]3CC[C@@]21CC,-21.9% (inactive),
c1ccc(C(O[C@@H]2CCCN(CCc3ccc4c(c3)OCO4)C2)c2ccccc2)cc1,-5.24% (inactive),
CCC(CC)(CC(=O)Nc1cccc(/C=C/c2nc(C3CCC3)cs2)c1)C(=O)O,6.21% (inactive),
C/C=C/C=C/COC(=O)C(C)C,-4.01% (inactive),
S=C([S-])NCCNC(=S)[S-].S=C([S-])NCCNC(=S)[S-].[Mn+2].[Zn+2],2.62% (inactive),
CCC(C)(CCC(C)C)C(=O)[O][Sn]([CH3])([CH3])[O]C(=O)C(C)(CC)CCC(C)C (stereo not given),-1.01% (inactive),
CC(C)(C)CC(C)(C)c1ccc(Nc2ccc(C(C)(C)CC(C)(C)C)cc2)cc1,-11.3% [at 8.47 µM] (inactive),

Structure (SMILES),"viability change, negative = cytotoxic",Potency
COc1ccc(NC(=O)CC(C)=O)cc1,-3.29% (inactive),
CC(C)(C)c1ccc(C(O)CCCN2CCC(C(O)(c3ccccc3)c3ccccc3)CC2)cc1 (stereo not given),-4.33% (inactive),
O=C(Nc1ccc2c(O)c(N=Nc3ccc(N=Nc4ccc(S(=O)(=O)O)cc4)cc3)c(S(=O)(=O)O)cc2c1)c1ccccc1,,19.3 µM (active)
O=C(/C=C/c1ccccc1)OC/C=C/c1ccccc1,-2.18% (inactive),
CC(=O)c1ccc(C(C)=O)cc1,6.62% [at 95 µM] (inactive),
NC[C@H]1O[C@H](O[C@H]2[C@H](O[C@@H]3O[C@H](CO)[C@@H](O)[C@H]3O)C(O)[C@H](N)C[C@@H]2N)[C@H](N)[C@@H](O)[C@@H]1O (stereo not given in full),3.01% [at 32.5 µM] (inactive),
O=C1CCc2cc(OCCCCc3nnnn3C3CCCCC3)ccc2N1,10.5% (inactive),
Cc1cc(C(C#N)c2ccc(Cl)cc2)c(Cl)cc1NC(=O)c1cc(I)cc(I)c1O (stereo not given),-2.5% (inactive),
CCO[C@@H]1O[C@H](C(COCc2ccccc2)OCc2ccccc2)[C@H](OCc2ccccc2)[C@H]1O (stereo not given in full),9.1% [at 32.5 µM] (inactive),
O=C1NC(=O)[C@@H]2CC=CC[C@H]12,-8.52% (inactive),
CCCC(=O)OC(C)(C)Cc1ccccc1,-7.66% (inactive),
Nc1ccc(Oc2ccc(Cl)cc2)cc1,2.8% (inactive),
CC(C(=O)O)c1ccc2c(c1)[nH]c1ccc(Cl)cc12 (stereo not given),3.27% (inactive),
CCCCC(CC)COC(=O)CCCCC(=O)OCc1ccccc1 (stereo not given),-0.691% (inactive),
O=[N+]([O-])c1cccc(C(F)(F)F)c1,-1.07% [at 95 µM] (inactive),
Clc1nnc(Cl)c2ccccc12,1.59% (inactive),
Cc1c2ccccc2c(C)c2c1ccc1ccccc12,,60.5 µM (active) and 48.6 µM (active)
COC(C)=O,,inactive
OC1CCC(C2CCCCC2)CC1 (stereo not given),-1.97% (inactive),
Cl[Si](Cl)(c1ccccc1)c1ccccc1,3.75% [at 95 µM] (inactive),
